Results from PubChem BioAssay (NCATS).
Inconclusive results are not listed. Activity calls are given as the source filed them. Calls come from the whole dose curve; as a rule, active = well fitted curve in either direction with a large enough effect (not every such curve was filed as active); inconclusive = small, poorly fitted or top-dose-only effect, or another doubt; inactive = flat fitted curve, though single readings scatter.

Test: AP1 Signaling Pathway (AID 357);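 note: ME-180 reporter cells stimulated with EGF at its EC50 level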
Conditions: ME-180 (cervical carcinoma) AP-1-bla reporter, EGF-induced, beta-lactamase ratio, 5 h; at 17.2 µM (top of the series) unless noted
Summary of the method: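 Titration-series screen for positive or negative modulators of EC50 EGF-induced signaling in ME-180 cells carrying an AP-1-driven beta-lactamase reporter. After 5 hours at 37 degrees Celsius, CCF4 460nm/530nm emission ratio gave %Activity; AC50 values derived.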
% is set by controls: 0 for no effect and ±100 for the full control effect.

Activity change, negative = inhibition, inactive:
CN(C)c1nc(OCCOC(=O)Nc2ccc(Cl)cc2Cl)nc(N(C)C)n1 -3.73%
CCOC(=O)c1n[nH]c2ccccc12 7.22%
COn1c(SC2CCCCC2)nc2ccccc2c1=O -10.8%
CC1(C)NC(=O)N(CC(O)COc2ccccc2C(=O)Nc2ccccc2)C1=O (stereo not given) -6.46%
O=C(NCCC1=CCCCC1)c1ccc(=O)oc1 -16%
CC1CC(C(F)(F)F)n2ncnc2N1 (stereo not given) 5.99%
Cn1c(=O)c2c(nc(NCc3ccco3)n2CCc2ccccc2)n(C)c1=O -0.525%
COCCNc1oc(-c2ccc(Cl)cc2)nc1C#N -8.7%
OCCOCCNc1ncnc2c1cnn2-c1ccc(Cl)cc1 9.08%
CSc1nc(N)nc(SCC(=O)CC(=O)OC(C)C)c1C#N -2.75%
CCOC(=O)COn1c(=O)c(-c2ccc(OC)c(OC)c2)[n+]([O-])c2ccccc21 -0.29%
C=CCn1cnc2c(c1=O)c1nc3ccccc3nc1n2-c1ccc(C)cc1 -1.69%
CC(C)c1nc2n[nH]c(N)c2c2c1CCC2 3.28%
COC(=O)C1=C(C)OC(N)=C(C#N)C1c1ccc(OC)c(OC)c1OC (stereo not given) 11.2%
Cc1cccc(N(CC(O)CN(C)C)S(=O)(=O)c2ccccc2)c1 (stereo not given) -9.68%
Nc1ccc2oc3ncccc3c(=O)c2c1 7.58%
COc1ccc(CN2CCC(=O)NC2=O)cc1 9.75%
O=C(CCC1CCCC1)N1CCC(N2CCN(c3ccccc3)CC2)CC1 -5.6%
O=S(=O)(/C=C/c1ccccc1)Nc1ccc2c(c1)OCO2 -20.8%
CC(C)c1[nH]c(=O)c(C#N)c2c1CSC(C)(C)C2 -3.98%
O=C1OC(N2CCN(C/C=C/c3ccccc3)CC2)c2ccccc21 (stereo not given) 7.53%
Cn1c(=O)c2c(nc(Br)n2CCSc2ncccn2)n(C)c1=O 10.3%
Cc1[nH]c2ccc3c(ncn3CCC#N)c2c1C 0.919%
C=CCN(C(=O)CCC(=O)O)C1CC(=O)N(c2ccc(OC)cc2)C1=O (stereo not given) 6.46%
CC(=N\O)/C(CN(C)C)=N/O -9.85%
O=CN1CCN(C(=O)CN2C(=O)c3ccccc3C2=O)CC1 10.2%
CCn1nc(NC(=O)c2cccnc2)c2cc3ccccc3nc21 -12.7%
Cc1nnc(SCC(=O)N2CCOCC2)c2ccccc12 -1.59%
CCCC(=O)Nc1sc2c(c1C#N)CCCC2 -16.2%
COc1ccc(-c2nn3c(-c4ccccn4)nnc3s2)cc1OC -16.2%
CC(=O)/C(C#N)=C1\NC(=O)C(Cc2ccccc2)S1 (stereo not given) 0.644%
CCOC(=O)N1CCN(C(=O)c2cn(CC)c3cc(N4CCN(C)CC4)c(F)cc3c2=O)CC1 8.43%
Cn1ncc2c(Nc3ccccc3Br)ncnc21 5.55%
Cc1nnc2n(Cc3ccccc3)c(=O)c3c4c(sc3n12)COC(C(C)C)C4 (stereo not given) 10.6%
CCOC(=O)c1[nH]c2ccccc2c1NC(=O)CCN1CCN(C(=O)OCC)CC1 -2.19%
CCOc1ccc(-c2nc(C#N)c(N3CCN(CC)CC3)o2)cc1 -12.4%
O=C1CC(NCc2ccncc2)C(=O)N1c1ccc(Cl)cc1 (stereo not given) -15.8%
COc1ccc2nc(SCC(=O)O)nc(C)c2c1 5.08%
Clc1cccc(-c2nn3c(COc4ccccc4)nnc3s2)c1 6.46%
Cc1occc(=O)c1OC(=O)Nc1ccccc1 9.9%

Test: NFAT Signaling Pathway (AID 444);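 note: carbachol stimulus at about its EC50 of 1 µM final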
Conditions: Jurkat NFAT-bla M1, carbachol, beta-lactamase ratio, 5 h; at 17.2 µM (top of the series) unless noted
Summary of the method: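 Jurkat cells with NFAT-driven β-lactamase reporter and co-expressed M1 receptor, stimulated with carbachol (final 1 uM, ~EC50), compound titration, 5 h at 37 °C. CCF4 loaded 1 h at RT; 460/530 nm ratio gave %activity and AC50.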

Activity change, negative = inhibition, inactive:
CN(C)c1nc(OCCOC(=O)Nc2ccc(Cl)cc2Cl)nc(N(C)C)n1 -3.72%
CCOC(=O)c1n[nH]c2ccccc12 0.11%
COn1c(SC2CCCCC2)nc2ccccc2c1=O 7.75%
CC1(C)NC(=O)N(CC(O)COc2ccccc2C(=O)Nc2ccccc2)C1=O (stereo not given) 9.58%
O=C(NCCC1=CCCCC1)c1ccc(=O)oc1 -4.94%
CC1CC(C(F)(F)F)n2ncnc2N1 (stereo not given) -3.22%
Cn1c(=O)c2c(nc(NCc3ccco3)n2CCc2ccccc2)n(C)c1=O -24%
COCCNc1oc(-c2ccc(Cl)cc2)nc1C#N -6.46%
OCCOCCNc1ncnc2c1cnn2-c1ccc(Cl)cc1 0.366%
CSc1nc(N)nc(SCC(=O)CC(=O)OC(C)C)c1C#N 5.87%
CCOC(=O)COn1c(=O)c(-c2ccc(OC)c(OC)c2)[n+]([O-])c2ccccc21 -6.08%
C=CCn1cnc2c(c1=O)c1nc3ccccc3nc1n2-c1ccc(C)cc1 -10.5%
CC(C)c1nc2n[nH]c(N)c2c2c1CCC2 9.31%
COC(=O)C1=C(C)OC(N)=C(C#N)C1c1ccc(OC)c(OC)c1OC (stereo not given) -15.6%
Cc1cccc(N(CC(O)CN(C)C)S(=O)(=O)c2ccccc2)c1 (stereo not given) -3.01%
Nc1ccc2oc3ncccc3c(=O)c2c1 10.7%
COc1ccc(CN2CCC(=O)NC2=O)cc1 -0.653%
O=C(CCC1CCCC1)N1CCC(N2CCN(c3ccccc3)CC2)CC1 -29.5%
O=S(=O)(/C=C/c1ccccc1)Nc1ccc2c(c1)OCO2 -26.9%
CC(C)c1[nH]c(=O)c(C#N)c2c1CSC(C)(C)C2 -5.85%
O=C1OC(N2CCN(C/C=C/c3ccccc3)CC2)c2ccccc21 (stereo not given) 10.2%
Cn1c(=O)c2c(nc(Br)n2CCSc2ncccn2)n(C)c1=O 8.82%
Cc1[nH]c2ccc3c(ncn3CCC#N)c2c1C 9.51%
C=CCN(C(=O)CCC(=O)O)C1CC(=O)N(c2ccc(OC)cc2)C1=O (stereo not given) -8.7%
CC(=N\O)/C(CN(C)C)=N/O 13%
O=CN1CCN(C(=O)CN2C(=O)c3ccccc3C2=O)CC1 11.9%
CCn1nc(NC(=O)c2cccnc2)c2cc3ccccc3nc21 9.22%
Cc1nnc(SCC(=O)N2CCOCC2)c2ccccc12 3.16%
CCCC(=O)Nc1sc2c(c1C#N)CCCC2 -0.791%
COc1ccc(-c2nn3c(-c4ccccn4)nnc3s2)cc1OC -21.8%
CC(=O)/C(C#N)=C1\NC(=O)C(Cc2ccccc2)S1 (stereo not given) -11.2%
CCOC(=O)N1CCN(C(=O)c2cn(CC)c3cc(N4CCN(C)CC4)c(F)cc3c2=O)CC1 7.68%
Cn1ncc2c(Nc3ccccc3Br)ncnc21 17%
Cc1nnc2n(Cc3ccccc3)c(=O)c3c4c(sc3n12)COC(C(C)C)C4 (stereo not given) -9.5%
CCOC(=O)c1[nH]c2ccccc2c1NC(=O)CCN1CCN(C(=O)OCC)CC1 1.86%
CCOc1ccc(-c2nc(C#N)c(N3CCN(CC)CC3)o2)cc1 21%
O=C1CC(NCc2ccncc2)C(=O)N1c1ccc(Cl)cc1 (stereo not given) 13.2%
COc1ccc2nc(SCC(=O)O)nc(C)c2c1 7.89%
Clc1cccc(-c2nn3c(COc4ccccc4)nnc3s2)c1 -0.831%
Cc1occc(=O)c1OC(=O)Nc1ccccc1 1.25%
